Compounds without any hit were thinned out: in the full panel of roughly 79,000, 15% have a hit. Values without a mark were called inactive. Calls of active or inactive are those of the source. Rule as the data show it: active = growth inhibition above about 70%; inactive = the rest.

One experiment can be described thus: NCI Yeast Anticancer Drug Screen. Data for the mec2-1 strain (AID 157). To be noted: S. cerevisiae mec2-1 strain, at 50.0 µM, hits give high values. Summed up: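 Using mec2-1 yeast: add compound, measure growth, express inhibition versus vehicle-treated cultures.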
As to `NC(=O)c1nnsc1N/N=C/c1ccc([N+](=O)[O-])cc1`, the growth inhibition was 25.9%.
On the same count and under the same terms, with `O=C1C(c2ccccc2)=C(O)c2cccc3cccc1c23` the figure was -33.5%.
On the same count and under the same terms, with `O=S1(=O)CCCCC1C(O)(c1ccccc1)c1ccccc1` (stereo not drawn) the figure was 94.2% (active); with `CNc1nc2c(C)ccc3[nH]c(NC)nc3c-2n1`, -25.1%.
On the same count and under the same terms, next, `CCC(CC)C(=O)OCCCC1CCCO1` (stereo not drawn): 2.9%.
Consider `CC(=O)OCC1OC(n2nnc3c(=O)n(C)c(=O)[nH]c32)C(OC(C)=O)C(OC(C)=O)C1OC(C)=O` (stereo not drawn), for which the growth inhibition is 16.1%.
Still for that read-out and setting: next, `CC1COCOC1c1ccc2c(c1)OCO2` (stereo not drawn): 4%.
Same read-out and setting: with `Nc1ccc(OCC(O)N2C(=O)c3ccccc3C2=O)cc1` (stereo not drawn) the figure was -39.5%.
Consider `O=C(O)/C=C/SCc1ccccc1`, for which the growth inhibition was -13.2%.
For the compound `Cc1cc(O)c(C(c2ccc(C#N)cc2)c2c(O)cc(C)[nH]c2=O)c(=O)[nH]1`, the growth inhibition was -31.9%.
Same read-out and setting: with `CCOC(=O)Nc1nn(-c2ccc3ccccc3n2)c(=O)[nH]1` the figure was 1.65%.
As for `CCN(CC)CCCCNc1ccnc(N)n1`, the growth inhibition is -10.5%.
The same measure, in the same setting: with `Cc1cc(Cc2cccc3ccccc23)nc2c1ccc1ccccc12` the figure was -11.2%.
Still for that read-out and setting: next, `Clc1ccccc1-c1c2ccccc2cc2c1ccc1ccccc12`: -14.5%.
Same read-out and setting: next, `CCn1c(SCC(=O)N/N=C/c2ccccc2)nc2ccccc2c1=O`: 6.95%.
As to `COc1ccc2c(c1)OCc1c-2oc2ccccc2c1=O`, the growth inhibition was -4.55%.
Still for that read-out and setting: with `CC12CC3(C)CC(C)(C1)CC(C(NC(C)(C)C)C(=O)O)(C2)C3` (stereo not drawn) the figure was 20.1%; with `COc1ccc(C2CN=NN2c2ccc([N+](=O)[O-])cc2)cc1` (stereo not drawn), -16.6%; with `CC(=O)C1=C(C)C2CC3(C)CC(C2(C)C1)C3(C)C` (stereo not drawn), -17.1%.
The same measure, in the same setting: with `COC(=O)CCc1ccc(N)cc1` the figure was -2.95%.
`N#C/C(=N\Nc1ccc(F)cc1)C(=O)C1CC1`: the growth inhibition was 9.05%.
On to `CC(=O)NC(Cc1ccccc1)C(=O)Nc1ccc(C)cc1` (stereo not drawn), for which the growth inhibition is 0.55%.
Take `COC(=O)N/N=C(/CC1(O)C(=O)Nc2ccc([N+](=O)[O-])cc21)c1ccccc1` (stereo not drawn): the growth inhibition was 34.2%.

The nature of another experiment: NCI Yeast Anticancer Drug Screen. Data for the sgs1 mgt1 strain (AID 161).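 Also: 0% = growth of cultures given vehicle only.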 To be noted: S. cerevisiae sgs1 mgt1 strain, at 50.0 µM, hits give high values. Summed up:
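Yeast cells carrying a defined DNA-repair defect were exposed to test compounds. Growth inhibition was measured relative to vehicle-treated controls.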
For `C[CH2][Sn]([CH2]C)([O]P(=O)(C[Si](C)(C)C)c1ccccc1)[O]P(=O)(C[Si](C)(C)C)c1ccccc1` (stereo not drawn), the growth inhibition was 4.2%.
On the same count and under the same terms, with `CC(C)(C)NC(=O)Oc1ccc(Br)cc1Br` the figure was 18.6%; with `CC1(C)C=CC(=NO)C=C1`, -5.95%; with `NC(=S)N/N=C/c1ccncc1`, -17.6%.
Still for that read-out and setting: next, `O=C1CCCC(C(Sc2ccccc2)(Sc2ccccc2)Sc2ccccc2)C1` (stereo not drawn): 65.2%; `O=C(OC1CCC2(CC1)N=NC1(CCC(OC(=O)c3ccccc3)CC1)S2)c1ccccc1` (stereo not drawn): -2.25%.
Take `CSc1nc(=O)cc(N)n1C`: the growth inhibition is 9.55%.
The same measure, in the same setting: with `CSc1ccc(NC(=O)Nc2ccc(Cl)cc2C(=O)c2ccccc2)cc1` the figure was 93.7% (active); with `CC(=O)C1(N=Nc2ccc(S(N)(=O)=O)cc2)CCOC1=O` (stereo not drawn), -27.1%.
Still for that read-out and setting: next, `CC(C)=CCc1c(C)cc2cc3c(c(O)c2c1O)C(O)=CC(=O)C3(CC=C(C)C)C/C=C(\C)CO` (stereo not drawn): 52.5%.
On the same count and under the same terms, with `CC(=O)Nc1cc2cc(NC(=O)C(Cl)(Cl)Cl)ccc2oc1=O` the figure was -4.65%.
Regarding `Cc1ccc(F)c(N)c1`, the growth inhibition is 24.1%.
Still for that read-out and setting: next, `CCCCCCCCCCCCCCCCCCCCCCC`: -21.9%.
The same measure, in the same setting: with `CC(C)C(=O)/C=C/c1ccc(Br)cc1` the figure was 1%; with `CN(C)CC1CCC/C(=C\c2ccccc2)C1=O` (stereo not drawn), 47.8%.
On the same count and under the same terms, with `CN(C)C(=O)c1ccc([N+](=O)[O-])cc1` the figure was 11.8%; with `O=C(N=Nc1c(O)[nH]c2ccccc12)C(=O)N=Nc1c(O)[nH]c2ccccc12`, 9.5%; with `NC(=O)c1nnsc1N/N=C/c1ccc([N+](=O)[O-])cc1`, -25.1%.
As to `O=C1C(c2ccccc2)=C(O)c2cccc3cccc1c23`, the growth inhibition was -13%.
The same measure, in the same setting: next, `O=S1(=O)CCCCC1C(O)(c1ccccc1)c1ccccc1` (stereo not drawn): 91.2% (active); `CNc1nc2c(C)ccc3[nH]c(NC)nc3c-2n1`: -6.65%; `CCC(CC)C(=O)OCCCC1CCCO1` (stereo not drawn): 7.9%.
Same read-out and setting: next, `CC(=O)OCC1OC(n2nnc3c(=O)n(C)c(=O)[nH]c32)C(OC(C)=O)C(OC(C)=O)C1OC(C)=O` (stereo not drawn): 13.8%; `CC1COCOC1c1ccc2c(c1)OCO2` (stereo not drawn): 6%; `Nc1ccc(OCC(O)N2C(=O)c3ccccc3C2=O)cc1` (stereo not drawn): -32.9%.
Still for that read-out and setting: next, `O=C(O)/C=C/SCc1ccccc1`: 0.8%; `Cc1cc(O)c(C(c2ccc(C#N)cc2)c2c(O)cc(C)[nH]c2=O)c(=O)[nH]1`: 1.95%; `CCOC(=O)Nc1nn(-c2ccc3ccccc3n2)c(=O)[nH]1`: 10.7%.
Regarding `CCN(CC)CCCCNc1ccnc(N)n1`, the growth inhibition is 2.7%.
On the same count and under the same terms, with `Cc1cc(Cc2cccc3ccccc23)nc2c1ccc1ccccc12` the figure was 12.2%; with `Clc1ccccc1-c1c2ccccc2cc2c1ccc1ccccc12`, -7.75%.
On the same count and under the same terms, with `CCn1c(SCC(=O)N/N=C/c2ccccc2)nc2ccccc2c1=O` the figure was 3.8%; with `COc1ccc2c(c1)OCc1c-2oc2ccccc2c1=O`, -10.9%.
Same read-out and setting: with `CC12CC3(C)CC(C)(C1)CC(C(NC(C)(C)C)C(=O)O)(C2)C3` (stereo not drawn) the figure was 11.9%; with `COc1ccc(C2CN=NN2c2ccc([N+](=O)[O-])cc2)cc1` (stereo not drawn), -9.15%; with `CC(=O)C1=C(C)C2CC3(C)CC(C2(C)C1)C3(C)C` (stereo not drawn), -0.95%.
Consider `COC(=O)CCc1ccc(N)cc1`, for which the growth inhibition is 9.5%.
Still for that read-out and setting: with `N#C/C(=N\Nc1ccc(F)cc1)C(=O)C1CC1` the figure was 5.8%; with `CC(=O)NC(Cc1ccccc1)C(=O)Nc1ccc(C)cc1` (stereo not drawn), 15.8%; with `COC(=O)N/N=C(/CC1(O)C(=O)Nc2ccc([N+](=O)[O-])cc21)c1ccccc1` (stereo not drawn), 36.5%.

Values taken from PubChem BioAssay (NCI).
